Measurements published in PubChem BioAssay (NCATS).
“And” between values parts separate entries of the source, which are not always exact repeats. Identical values can stand only once. Results filed as inconclusive are left out. Where a call stands in place of a potency, no number is given. The source holds several records for some structures; these can differ, active in one and inactive in another. The source made the active and inactive calls. Unless noted, calls come from the whole dose curve; as a rule, active = well fitted curve in the direction sought with a large enough effect; inconclusive = small, poorly fitted or top-dose-only effect, or another doubt; inactive = no such curve, though single readings can be large; an effect the other way counts as inactive or inconclusive. Non-standard residues stand in square brackets, D forms with d. Residues, ends and D or L forms follow the SMILES beside them. *: point of attachment. Sta = CC(C)C[C@H](N)[C@@H](O)CC(=O)O; Isovaleryl = CC(C)CC(=O)*

Assays:
[1] = Primary qHTS for inhibitors of nuclear receptor binding SET domain protein 2 (NSD2) in an isogenic RCH-ACV NSD2 p.E1099K mutant (9B) (AID 1645876); note: nearly all actives have a fitted effect of over 70% in size; note: potency is the fitted concentration of half-maximal effect
[2] = Primary qHTS for inhibitors of nuclear receptor binding SET domain protein 2 (NSD2) in an RCH-ACV wild type WT cells (2C) (AID 1645877); note: nearly all actives have a fitted effect of over 70% in size; note: potency is the fitted concentration of half-maximal effect
[3] = NCATS anti-infectives library activity on HEK293 viability as a counter-qHTS vs the C. elegans viability qHTS (AID 1745854)
Method in brief: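 CellTiter-Glo luminescence, read on a CCD imager, scored viability of HEK293 cells after 24 hr compound exposure at 37C. Library tested in several concentrations, 1:5 steps, up to 41.7 uM; digitonin served as control.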

[4] = NCATS anti-infectives library activity on the primary C. elegans qHTS viability assay (AID 1745855; calls by dose curve; note: potency is the fitted concentration of half-maximal effect)
Method in brief: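 Titration-based screen in worms: eggs hatched overnight in M9, L1 larvae fed TOP10 capsules in S medium with compound, incubated 21 °C for 7 days; fluorescent objects gated by size and intensity at days 0, 3 and 7.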

[5] = molecular target: Catechol O-methyltransferase (Homo sapiens) (UniProt P21964); assay: Confirmatory Screen for Target Class Profiling of Small Molecule Inhibitors of Methyltransferases (AID 1745852; calls by dose curve; note: potency is the fitted concentration of half-maximal effect); conditions: MTase-Glo luminescence, SAH detection, recombinant enzyme, stronger effect = lower value; measured here: COMT max response unless noted
[6] = molecular target: Guanidinoacetate N-methyltransferase (Homo sapiens) (UniProt Q14353); assay: as above; conditions: MTase-Glo luminescence, SAH detection, recombinant enzyme; activity change, negative = inhibition: at 57.3 µM (top of the series)
[7] = molecular target: Nicotinamide N-methyltransferase (Homo sapiens) (UniProt P40261); assay: as above; conditions: MTase-Glo luminescence, SAH detection, recombinant enzyme, stronger effect = lower value; measured here: NNMT max response unless noted
[8] = molecular target: Phenylethanolamine N-methyltransferase (Homo sapiens) (UniProt P11086); assay: as above; conditions: MTase-Glo luminescence, SAH detection, recombinant enzyme, stronger effect = lower value; measured here: PNMT max response unless noted
[9] = molecular target: Rap guanine nucleotide exchange factor 3 (Homo sapiens) (UniProt O95398); assay: Confirmatory qHTS for antagonist of cAMP-regulated guanine nucleotide exchange factor 3 (EPAC1) (AID 1645880); note: nearly all actives have a fitted effect of over 55% in size
Method in brief: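 Released BODIPY-GDP fluoresces less than Rap1-bound BODIPY-GDP; the signal is followed at 480/540 nm at 5-min intervals over 30 min, after 5 min at room temperature. Reactions contain 100 nM EPAC1, 250 nM RAP1B-BODIPY-GDP and 50 uM GDP; results are normalized to ATA and DMSO.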

[10] = molecular target: Rap guanine nucleotide exchange factor 3 (Homo sapiens) (UniProt O95398); assay: Confirmatory qHTS for agonist of cAMP-regulated guanine nucleotide exchange factor 3 (EPAC1) (AID 1645881);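 note: EPAC1 catalysed release of BODIPY-GDP from Rap1B seen as fluorescence loss; nearly all actives have a fitted effect of over 75% in size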
[11] = molecular target: Rap guanine nucleotide exchange factor 4 (Homo sapiens) (UniProt Q8WZA2); assay: Confirmatory qHTS for agonist of cAMP-regulated guanine nucleotide exchange factor 4 (EPAC2) (AID 1645884);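 note: nucleotide exchange releases bodipy-GDP from Rap1 and this lowers its fluorescence; nearly all actives have a fitted effect of over 65% in size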
[12] = molecular target: Rap guanine nucleotide exchange factor 4 (Homo sapiens) (UniProt Q8WZA2); assay: Confirmatory qHTS for antagonist of cAMP-regulated guanine nucleotide exchange factor 4 (EPAC2) (AID 1645885); note: potency is the fitted concentration of half-maximal effect; nearly all actives have a fitted effect of over 25% in size

Sequence of Rap guanine nucleotide exchange factor 3 (Homo sapiens) (O95398 whole entry, looked up): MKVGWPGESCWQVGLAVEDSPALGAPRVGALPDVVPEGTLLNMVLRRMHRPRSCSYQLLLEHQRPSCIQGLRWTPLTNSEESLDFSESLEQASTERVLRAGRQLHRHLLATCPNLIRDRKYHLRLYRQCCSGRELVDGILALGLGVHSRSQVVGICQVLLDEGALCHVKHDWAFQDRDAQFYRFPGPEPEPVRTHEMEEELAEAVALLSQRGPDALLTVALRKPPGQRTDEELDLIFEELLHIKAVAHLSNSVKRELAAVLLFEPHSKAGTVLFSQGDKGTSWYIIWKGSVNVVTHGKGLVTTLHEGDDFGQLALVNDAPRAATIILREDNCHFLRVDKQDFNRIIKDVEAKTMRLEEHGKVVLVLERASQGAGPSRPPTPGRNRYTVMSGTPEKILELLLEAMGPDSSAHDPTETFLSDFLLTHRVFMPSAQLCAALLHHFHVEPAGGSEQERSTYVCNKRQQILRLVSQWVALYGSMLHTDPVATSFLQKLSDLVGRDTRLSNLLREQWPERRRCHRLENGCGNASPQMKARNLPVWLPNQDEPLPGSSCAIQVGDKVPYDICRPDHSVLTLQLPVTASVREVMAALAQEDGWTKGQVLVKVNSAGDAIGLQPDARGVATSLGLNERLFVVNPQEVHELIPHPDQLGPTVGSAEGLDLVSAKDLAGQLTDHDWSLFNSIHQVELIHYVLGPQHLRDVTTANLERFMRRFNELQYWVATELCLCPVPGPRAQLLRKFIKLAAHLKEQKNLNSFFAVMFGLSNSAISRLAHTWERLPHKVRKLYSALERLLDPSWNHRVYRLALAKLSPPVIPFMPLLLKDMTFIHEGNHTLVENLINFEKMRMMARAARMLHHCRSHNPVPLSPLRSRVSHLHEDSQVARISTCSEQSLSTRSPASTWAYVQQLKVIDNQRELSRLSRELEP
Sequence of Catechol O-methyltransferase (Homo sapiens) (P21964 whole entry, looked up): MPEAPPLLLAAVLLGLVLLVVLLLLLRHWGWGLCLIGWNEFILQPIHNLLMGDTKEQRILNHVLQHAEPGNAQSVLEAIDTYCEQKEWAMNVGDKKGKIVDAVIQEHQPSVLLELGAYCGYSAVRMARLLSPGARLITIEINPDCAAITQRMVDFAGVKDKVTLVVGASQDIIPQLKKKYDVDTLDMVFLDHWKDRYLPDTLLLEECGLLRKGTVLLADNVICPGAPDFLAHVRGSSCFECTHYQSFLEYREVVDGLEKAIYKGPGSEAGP
Sequence of Phenylethanolamine N-methyltransferase (Homo sapiens) (P11086 whole entry, looked up): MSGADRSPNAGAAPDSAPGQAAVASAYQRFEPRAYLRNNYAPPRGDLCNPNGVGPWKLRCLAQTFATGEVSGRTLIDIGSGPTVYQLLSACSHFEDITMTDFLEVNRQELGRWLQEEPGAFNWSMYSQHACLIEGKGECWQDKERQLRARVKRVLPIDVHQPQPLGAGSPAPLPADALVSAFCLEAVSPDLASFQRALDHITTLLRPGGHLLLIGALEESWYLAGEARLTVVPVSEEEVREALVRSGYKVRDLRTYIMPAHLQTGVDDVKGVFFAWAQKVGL
Sequence of Rap guanine nucleotide exchange factor 4 (Homo sapiens) (Q8WZA2 whole entry, looked up): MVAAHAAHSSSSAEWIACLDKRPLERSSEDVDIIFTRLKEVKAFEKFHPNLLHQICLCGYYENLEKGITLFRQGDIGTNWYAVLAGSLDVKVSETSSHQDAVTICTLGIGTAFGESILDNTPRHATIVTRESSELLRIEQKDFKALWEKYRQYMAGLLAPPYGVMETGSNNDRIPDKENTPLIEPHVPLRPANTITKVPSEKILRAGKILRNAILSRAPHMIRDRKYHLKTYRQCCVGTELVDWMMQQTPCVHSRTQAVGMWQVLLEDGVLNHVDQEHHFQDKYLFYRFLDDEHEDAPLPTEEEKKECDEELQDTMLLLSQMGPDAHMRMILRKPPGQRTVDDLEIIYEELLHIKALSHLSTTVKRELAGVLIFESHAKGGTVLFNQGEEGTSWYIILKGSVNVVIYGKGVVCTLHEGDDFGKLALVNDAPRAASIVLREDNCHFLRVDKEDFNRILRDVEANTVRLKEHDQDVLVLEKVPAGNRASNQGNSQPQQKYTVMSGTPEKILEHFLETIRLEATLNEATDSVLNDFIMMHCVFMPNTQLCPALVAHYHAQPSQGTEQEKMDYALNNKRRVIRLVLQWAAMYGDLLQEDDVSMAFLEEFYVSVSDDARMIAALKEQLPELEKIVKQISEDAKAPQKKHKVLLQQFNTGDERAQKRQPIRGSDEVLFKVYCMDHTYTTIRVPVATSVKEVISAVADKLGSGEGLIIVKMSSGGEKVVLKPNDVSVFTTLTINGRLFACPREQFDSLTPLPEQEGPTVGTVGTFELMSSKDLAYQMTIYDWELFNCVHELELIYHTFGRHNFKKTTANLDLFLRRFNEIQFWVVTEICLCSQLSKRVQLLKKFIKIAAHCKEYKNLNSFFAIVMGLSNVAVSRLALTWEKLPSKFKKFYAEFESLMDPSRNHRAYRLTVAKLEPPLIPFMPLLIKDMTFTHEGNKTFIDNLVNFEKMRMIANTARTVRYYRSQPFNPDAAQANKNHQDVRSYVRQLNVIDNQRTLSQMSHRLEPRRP
Sequence of Nicotinamide N-methyltransferase (Homo sapiens) (P40261 whole entry, looked up): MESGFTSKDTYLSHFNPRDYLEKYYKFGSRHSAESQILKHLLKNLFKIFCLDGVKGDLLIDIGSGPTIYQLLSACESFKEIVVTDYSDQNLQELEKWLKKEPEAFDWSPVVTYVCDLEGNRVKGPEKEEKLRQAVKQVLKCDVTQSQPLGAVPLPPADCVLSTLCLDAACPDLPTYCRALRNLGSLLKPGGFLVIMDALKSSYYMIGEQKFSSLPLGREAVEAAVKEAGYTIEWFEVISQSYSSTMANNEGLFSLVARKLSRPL

O=C1NC(=O)C(c2ccccc2[N+](=O)[O-])=C1Nc1ccc(O)c(Cl)c1
Potency [1]: 13.2 µM (active)
Potency [2]: 18.6 µM (active)
outcome [3]: inactive

N=C(N=C(N)N)N1CCOCC1
Potency [1]: inactive
Potency [2]: inactive
outcome [3]: inactive
Potency [4]: inactive

CC(=O)NC[C@H]1CN(c2ccc(N3CCOCC3)c(F)c2)C(=O)O1
Potency [1]: inactive
Potency [2]: inactive
outcome [3]: inactive

Cc1c(OCC(F)(F)F)ccnc1CS(=O)c1nc2ccccc2[nH]1 (stereo not drawn)
activity [5]: 13%
activity change, negative = inhibition [6]: 6.68%
activity [7]: 8.13%
activity [8]: 10%

COC(=O)C1=C(C)NC(C)=C(C(=O)OC(C)C)C1c1cccc2nonc12 (stereo not drawn)
Potency [9]: inactive
outcome [10]: inactive
outcome [11]: inactive
Potency [12]: 44.1 µM (active)

Cc1ccc(NC(=O)c2ccc(CN3CCN(C)CC3)cc2)cc1Nc1nccc(-c2cccnc2)n1
Potency [1]: 15 µM (active) and 20.6 µM (active) and 18.6 µM (active)
Potency [2]: 13.3 µM (active) and 18.4 µM (active) and 16.6 µM (active)
outcome [3]: inactive

CC(C)CC(=O)N[C@H](C(=O)N[C@H](C(=O)N[C@@H](CC(C)C)[C@@H](O)CC(=O)N[C@@H](C)C(=O)N[C@@H](CC(C)C)[C@@H](O)CC(=O)O)C(C)C)C(C)C (Isovaleryl-VV[Sta]A[Sta]-OH)
Potency [1]: inactive
Potency [2]: inactive
outcome [3]: inactive

COC(=O)N[C@H](C(=O)N[C@@H](Cc1ccccc1)[C@@H](O)CN(Cc1ccc(-c2ccccn2)cc1)NC(=O)[C@@H](NC(=O)OC)C(C)(C)C)C(C)(C)C
outcome [3]: inactive

O=C(O)c1cccnc1Nc1cccc(C(F)(F)F)c1
Potency [2]: inactive

CC(C)C[C@H](NC(=O)[C@H](Cc1ccccc1)NC(=O)c1cnccn1)B(O)O
Potency [1]: 3.8 nM (active) and 5.2 nM (active) and 26.3 nM (active)
Potency [2]: 3.8 nM (active) and 6.5 nM (active) and 18.6 nM (active)
Potency [4]: 2.3 µM (active)

CC(C)c1nc(CN(C)C(=O)N[C@H](C(=O)N[C@@H](Cc2ccccc2)C[C@H](O)[C@H](Cc2ccccc2)NC(=O)OCc2cncs2)C(C)C)cs1
outcome [3]: inactive

CN(C)C(=O)COC(=O)Cc1ccc(OC(=O)c2ccc(N=C(N)N)cc2)cc1
Potency [1]: inactive
Potency [2]: inactive
outcome [3]: inactive

CCN(CCO)CCCC(C)Nc1ccnc2cc(Cl)ccc12 (stereo not drawn)
activity change, negative = viability loss [1]: 1.42% [at 4.96 µM] (inactive) and 7.11% [at 4.96 µM] (inactive)
outcome [2]: inactive [at 4.96 µM]
activity change, negative = cytotoxicity [3]: -19.5% [at 3.71 µM] (inactive)

COc1ccc2cc([C@H](C)C(=O)O)ccc2c1
outcome [3]: inactive
Potency [4]: inactive

CC(=O)N1CCN(c2ccc(OC[C@H]3CO[C@](Cn4ccnc4)(c4ccc(Cl)cc4Cl)O3)cc2)CC1
Potency [9]: inactive
outcome [10]: inactive
outcome [11]: inactive
Potency [12]: 49.4 µM (active)

CCN(CC)CCOc1ccc(Cc2ccccc2)cc1
Potency [2]: 29.9 µM (active)

O=c1ccc2ccc(O)c(O)c2o1
activity [5]: 197%
activity change, negative = inhibition [6]: 2.41%
activity [7]: -4.08%
activity [8]: 2.42%

CC(C)[C@H](N)C(=O)OCCOCn1cnc2c(=O)[nH]c(N)nc21
Potency [1]: inactive
Potency [2]: inactive
outcome [3]: inactive

NCCCCNCCCN
Potency [2]: 6.61 µM (active)

O=P(O)(O)C(O)(Cn1ccnc1)P(=O)(O)O
activity change, negative = viability loss [1]: 6% [at 4.96 µM] (inactive)
outcome [2]: inactive [at 4.96 µM]
activity change, negative = cytotoxicity [3]: -5.55% [at 3.71 µM] (inactive)

Oc1ccc(OCc2ccccc2)cc1
Potency [1]: inactive and 2.63 µM (active)
Potency [2]: inactive and 4.68 µM (active)
outcome [3]: inactive

Oc1ccc2ccccc2c1SSc1c(O)ccc2ccccc12
Potency [1]: 23.5 µM (active) and 16.4 µM (active)
activity [5]: 22.1%
activity change, negative = inhibition [6]: -0.328%
activity [7]: -8.59%
activity [8]: 2.32%

Cc1cc2c(s1)Nc1ccccc1N=C2N1CCN(C)CC1
Potency [2]: 23.5 µM (active)

CN1CCC(=C2c3ccccc3CCc3sccc32)CC1
Potency [2]: 23.5 µM (active)

C[C@H](Cn1cnc2c(N)ncnc21)OCP(=O)(O)O
outcome [3]: inactive

CCOC(=O)c1c(C)n(C)c2ccc(O)cc12
Potency [1]: inactive
Potency [2]: inactive
outcome [3]: inactive

CCOC(=O)C1=C[C@@H](OC(CC)CC)[C@H](NC(C)=O)[C@@H](N)C1
Potency [1]: inactive
Potency [2]: inactive
outcome [3]: inactive
Potency [4]: inactive

N=C(N)c1ccc2cc(OC(=O)c3ccc(N=C(N)N)cc3)ccc2c1
Potency [1]: inactive
Potency [2]: inactive
outcome [3]: inactive
Potency [4]: inactive

Cc1nc(Nc2ncc(C(=O)Nc3c(C)cccc3Cl)s2)cc(N2CCN(CCO)CC2)n1
Potency [1]: 0.7 nM (active) and 12.9 nM (active) and 20.9 nM (active)
activity [5]: -54.8%
Potency [6]: 30.4 µM (active)
activity [7]: -33%
activity [8]: -52.6%
outcome [3]: inactive

COc1c(O)cc2c(c1O)[C@@H]1O[C@H](CO)[C@@H](O)[C@H](O)[C@H]1OC2=O
Potency [1]: inactive
Potency [2]: inactive
activity [5]: -77.9%
activity change, negative = inhibition [6]: 0%
activity [7]: 1.14%
activity [8]: -0.831%
outcome [3]: inactive

CN(C)[C@@H](CCOc1cccc2ccccc12)c1ccccc1
Potency [2]: 23.7 µM (active)

Cc1cc(Cl)ccc1OCCCC(=O)NO
Potency [1]: 1.48 µM (active)
Potency [2]: 1.66 µM (active)
outcome [3]: inactive
